MEP2 TOR yeast – alters MEP2-GFP fluorescence in TOR pathway yeast screen; AID 2016; GFP response vs DMSO, % at 10 µM; S. cerevisiae MEP2-GFP strain, flow cytometry GFP, 3 h; 100% = DMSO control level; actives 0.51% (n = 330,000);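 active means GFP response versus DMSO above a set limit, roughly screen mean plus 3 SD, cut at about 180% in these data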;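 further: median GFP fluorescence of the barcode-gated MEP2-GFP cells per well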
CIT2 TOR yeast – alters CIT2-GFP fluorescence in TOR pathway yeast screen; GFP response vs DMSO, % at 10 µM; S. cerevisiae CIT2-GFP strain, flow cytometry, 3 h; 100 means same as DMSO wells; actives 0.065% (n = 320,000);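 active means GFP response relative to DMSO above a set limit, near the screen mean plus 3 SD, cut at about 150% in these data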;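 further: ratio of well median GFP fluorescence to mean of DMSO wells on the plate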
DSG3 Ab inh – inhibitors of pemphigus antibody binding to human desmoglein-3; P32926; binding (percent of control), % at 10 µM; DSG3-coupled beads, scFv-anti-DSG3-GFP binding, flow cytometry; stronger effect = lower value; actives 0.48% (n = 310,000);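 active means binding more than 3 SD below its plate's average and above zero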;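 further: hits lower antibody fragment binding to DSG3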
Target sequence (P32926 whole entry, looked up, the tested form may be a part): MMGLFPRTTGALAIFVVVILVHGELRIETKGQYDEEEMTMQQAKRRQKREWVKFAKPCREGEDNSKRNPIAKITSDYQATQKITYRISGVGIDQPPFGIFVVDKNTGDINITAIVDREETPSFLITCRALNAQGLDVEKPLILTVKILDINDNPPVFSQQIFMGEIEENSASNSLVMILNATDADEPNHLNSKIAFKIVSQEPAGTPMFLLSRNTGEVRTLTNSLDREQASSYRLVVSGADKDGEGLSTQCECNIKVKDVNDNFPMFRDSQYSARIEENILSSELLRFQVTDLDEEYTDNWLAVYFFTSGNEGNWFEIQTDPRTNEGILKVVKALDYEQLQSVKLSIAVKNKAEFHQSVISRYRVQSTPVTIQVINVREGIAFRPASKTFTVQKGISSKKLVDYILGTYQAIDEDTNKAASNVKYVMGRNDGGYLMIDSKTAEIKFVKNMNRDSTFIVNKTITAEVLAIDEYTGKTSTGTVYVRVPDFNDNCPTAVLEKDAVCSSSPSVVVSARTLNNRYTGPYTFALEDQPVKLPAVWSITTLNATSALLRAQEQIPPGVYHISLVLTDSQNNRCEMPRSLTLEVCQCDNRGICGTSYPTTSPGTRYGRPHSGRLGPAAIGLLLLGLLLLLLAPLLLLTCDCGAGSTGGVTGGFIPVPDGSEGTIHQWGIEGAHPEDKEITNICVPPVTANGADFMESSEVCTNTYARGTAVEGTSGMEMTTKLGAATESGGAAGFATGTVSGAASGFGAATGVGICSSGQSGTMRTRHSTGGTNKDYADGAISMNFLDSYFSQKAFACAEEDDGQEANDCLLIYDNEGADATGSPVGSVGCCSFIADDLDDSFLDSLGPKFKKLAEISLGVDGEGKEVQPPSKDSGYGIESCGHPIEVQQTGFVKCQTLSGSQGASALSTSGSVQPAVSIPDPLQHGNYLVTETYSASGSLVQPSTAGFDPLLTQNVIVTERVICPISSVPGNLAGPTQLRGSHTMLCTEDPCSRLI
AGP1 TOR yeast – alters AGP1-GFP fluorescence in TOR pathway yeast screen; S. cerevisiae AGP1-GFP multiplex flow cytometry, 3 h; GFP as percent of DMSO wells; GFP response vs DMSO, % at 10 µM; actives 0.02% (n = 320,000); AID 2066;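 active means GFP response relative to DMSO above a set limit, near screen average plus 3 SD, cut at about 150% in these data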;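 further: median GFP channel fluorescence of the gated AGP1 strain per well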
RPL19A TOR yeast – yeast TOR pathway RPL19A-GFP modulation. percent response vs DMSO, % at 10 µM. actives 0.3% (n = 330,000). S. cerevisiae RPL19A-GFP strain, flow cytometry, 3 h; stronger effect = lower value. AID 2025;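 active means percent response vs DMSO below 50%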;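 further: median channel GFP fluorescence of the barcoded RPL19A-GFP strain; lower means less RPL19A-GFP as with rapamycin TOR inhibition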
LAP4 TOR yeast – alters LAP4-GFP fluorescence in TOR pathway yeast screen; AID 2023; GFP response vs DMSO, % at 10 µM; actives 0.34% (n = 320,000); S. cerevisiae LAP4-GFP multiplex, flow cytometry GFP, 3 h; median GFP as percent of DMSO wells;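 active means GFP response vs DMSO above a set limit, about the screen mean plus 3 SD, cut at about 150% in these data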
LAP4 cherry2 – yeast LAP4-GFP modulation, second cherry pick; GFP response vs DMSO, % at 10 µM; actives 20% (n = 590); shares compounds with LAP4 TOR yeast; AID 2621; S. cerevisiae LAP4-GFP strain, flow cytometry GFP, 3 h;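 active means GFP signal as percent of the solvent control above about 150%, meaning raised reporter expression, limit read from the data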
MEP2-GFP pick2 – yeast MEP2-GFP modulation, second cherry pick | shares compounds with LAP4 TOR yeast | S. cerevisiae MEP2-GFP strain, flow cytometry GFP, 3 h | GFP response vs DMSO, % at 10 µM | actives 10% (n = 590) | AID 2622;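 active means GFP signal above 150% of the solvent control wells, that is a rise of more than half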;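 further: median channel GFP fluorescence of all gated yeast cells per well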
RPL19A-GFP pick2 – yeast RPL19A-GFP TOR reporter modulation, second cherry pick. shares compounds with LAP4 TOR yeast. actives 3% (n = 590). AID 2623. S. cerevisiae RPL19A-GFP strain, flow cytometry GFP, 3 h; stronger effect = lower value; 100% means same as DMSO wells. GFP response vs DMSO, % at 10 µM;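 active means under 65% GFP response relative to DMSO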;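 further: median GFP channel fluorescence per well over the all cells gate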
CIT2 GFP CP2 – reconfirmed modulator of CIT2-GFP TOR reporter in yeast; S. cerevisiae CIT2-GFP strain, flow cytometry GFP, 3 h; DMSO control wells read 100%; shares compounds with LAP4 TOR yeast; GFP response vs DMSO, % at 10 µM; actives 8% (n = 590); AID 2624;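 active means GFP response vs DMSO above about 150%, limit read from the data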;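 further: median green fluorescence per well over all gated yeast cells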
AGP1-GFP pick2 – second confirmation of modulators of TOR reporter AGP1-GFP in yeast | shares compounds with LAP4 TOR yeast | S. cerevisiae AGP1-GFP strain, flow cytometry GFP, 3 h | percent response vs DMSO, % at 10 µM | 590 tested, under 10 active;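 active means over 150 percent of DMSO response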;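 further: median GFP channel fluorescence over all cells without mother daughter split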
s288c autofluor – counter-screen for compound autofluorescence in yeast s288c cells | shares compounds with LAP4 TOR yeast | S. cerevisiae s288c, 520 nm autofluorescence, flow cytometry, 3 h; stronger effect = higher value; zero means same as solvent-only cells | fluorescence change (kMESF span) at 33 µM | 610 tested, under 10 active | AID 2757;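 active means fluorescence span over the dose series, or activity score, above about 33, limit read from the data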
s288c autofl DR – TOR screen hit shows autofluorescence in yeast s288c; shares compounds with LAP4 TOR yeast; S. cerevisiae s288c parental, compound autofluorescence, flow cytometry, 3 h; fluorescence change (span) at 33 µM; 110 tested, under 10 active;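 active means fluorescence change span, or the activity score built from it, above 25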
TORC1 bypass – stops wildtype yeast growth while TORC1 bypass cells still grow; shares compounds with LAP4 TOR yeast; S. cerevisiae BY4741 spot growth rating, 48-72 h; stronger effect = lower value; growth rating (0-3) at 30 µM; 120 tested, under 10 active; AID 504456;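 active means growth rating at most 1 for wild type yeast while the TORC1 bypass strain still grows fully, rated 3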
Of the large screens only hits and unclear results are named; the others gave an inactive call (follow-up assays come after a bar, where shown); [ ] = dose if it differs, or a comment. In the library only some 1.2% were active in any assay of this set; here they are far more common.

CCN1CCN(C(=O)c2ccc(C)c(S(=O)(=O)Nc3cccc(C)c3)c2)CC1	CIT2 TOR yeast 166 | LAP4 cherry2 inactive | MEP2-GFP pick2 inactive | RPL19A-GFP pick2 inactive | CIT2 GFP CP2 inactive | AGP1-GFP pick2 inactive
CCN(CC)C(=S)SSC(=S)N(CC)CC	LAP4 TOR yeast 187.0 | LAP4 cherry2 181.4 | MEP2-GFP pick2 inactive | RPL19A-GFP pick2 inactive | CIT2 GFP CP2 inactive | AGP1-GFP pick2 inactive | s288c autofluor inactive
CC(C)/C=C/CN1CCC(Oc2ccc(C(=O)N3CCCC3)cc2)CC1	none (no result: DSG3 Ab inh)
OCC1OC(c2ccc(OCc3ccccc3)cc2OCc2ccccc2)C(O)C1O (configuration not stated)	none (no result: MEP2 TOR yeast, CIT2 TOR yeast, AGP1 TOR yeast, RPL19A TOR yeast, LAP4 TOR yeast)
COc1ccc2[nH]c(C(=O)O)c(CCN3C(=O)c4cccc([N+](=O)[O-])c4C3=O)c2c1	none | LAP4 cherry2 inactive | MEP2-GFP pick2 inactive | RPL19A-GFP pick2 inactive | CIT2 GFP CP2 inactive | AGP1-GFP pick2 inactive
CC(c1ccccc1)N1C(=O)/C(=C/c2ccncc2)SC1=S (configuration not stated)	LAP4 TOR yeast 193.7 | LAP4 cherry2 260.5 | MEP2-GFP pick2 inactive | RPL19A-GFP pick2 inactive | CIT2 GFP CP2 inactive | AGP1-GFP pick2 inactive | s288c autofluor inactive
Cc1c(NC2=C(Cl)C(=O)N(c3ccccc3Cl)C2=O)c(=O)n(-c2ccccc2)n1C	none | s288c autofluor inactive
Cc1nc2ccc(Br)cn2c1C(=O)N/N=C\c1ccccc1[N+](=O)[O-]	none
Cc1ccc(S(=O)(=O)c2ncccc2[N+](=O)[O-])cc1	LAP4 TOR yeast 199.4 | s288c autofluor inactive | s288c autofl DR inactive | TORC1 bypass inactive
[O-]/[N+](=N\Nc1ccc(Cl)cc1)c1ccccc1	none (no result: MEP2 TOR yeast, CIT2 TOR yeast, AGP1 TOR yeast, RPL19A TOR yeast, LAP4 TOR yeast)
CC1Cc2ccccc2N1C(=O)COC(=O)c1ccc([N+](=O)[O-])o1 (configuration not stated)	none
Cc1ccc(C(C)(C)C)cc1S(=O)(=O)N1CCC(C(=O)N2CCN(c3ccc(O)cc3)CC2)CC1	none
Cc1[nH]c(-c2ccccn2)nc(=S)c1Cl	LAP4 TOR yeast 267 | s288c autofluor inactive
Cc1nn2c(-c3ccco3)nnc2c2ccccc12	none | LAP4 cherry2 inactive | MEP2-GFP pick2 inactive | RPL19A-GFP pick2 inactive | CIT2 GFP CP2 inactive | AGP1-GFP pick2 inactive
CCN1CCN(C(CNS(=O)(=O)c2ccc(F)cc2)c2cccnc2)CC1 (configuration not stated)	CIT2 TOR yeast 154 | LAP4 cherry2 inactive | MEP2-GFP pick2 inactive | RPL19A-GFP pick2 inactive | CIT2 GFP CP2 inactive | AGP1-GFP pick2 inactive
CC(=O)N(\C=C/C=C/C=C1\Sc2ccccc2C1=O)c1ccccc1	MEP2 TOR yeast 283, CIT2 TOR yeast 200, LAP4 TOR yeast 167 | s288c autofluor inactive
C=CCn1c(C)c(/C=C/c2cc[n+](C)cc2)c2ccccc21	MEP2 TOR yeast 286, CIT2 TOR yeast 241, LAP4 TOR yeast 171 | s288c autofluor inactive
C=CCNC(=O)/C(C#N)=C/c1ccc(OS(=O)(=O)c2ccc(C)cc2)c(OC)c1	LAP4 TOR yeast 185.6 | LAP4 cherry2 inactive | MEP2-GFP pick2 inactive | RPL19A-GFP pick2 inactive | CIT2 GFP CP2 inactive | AGP1-GFP pick2 inactive
COCc1cc(C)n(CC(=O)OC)c(=O)c1C#N	none
N#Cc1c(SCc2c(Cl)cccc2Cl)nc(N)[nH]c1=S	none
Cn1ccc2cc(-c3csc(N4CCC(C(N)=O)CC4)n3)ccc21	none (no result: MEP2 TOR yeast, CIT2 TOR yeast, AGP1 TOR yeast, RPL19A TOR yeast, LAP4 TOR yeast)
CC(=O)C1C(=O)CC(C)(O)C(C(C)=O)C1c1ccc(N(C)C)cc1 (configuration not stated)	none (no result: DSG3 Ab inh)
CC1CN(C(=O)Cn2cc(S(=O)(=O)CC(=O)N3CCOCC3)c3ccccc32)CC(C)O1 (configuration not stated)	CIT2 TOR yeast 163 | LAP4 cherry2 inactive | MEP2-GFP pick2 inactive | RPL19A-GFP pick2 inactive | CIT2 GFP CP2 inactive | AGP1-GFP pick2 inactive
Cc1ccccc1NC(=O)C(NC1CCCCC1)C(C)C (configuration not stated)	none | LAP4 cherry2 inactive | MEP2-GFP pick2 inactive | RPL19A-GFP pick2 inactive | CIT2 GFP CP2 inactive | AGP1-GFP pick2 inactive
CCOc1ccc(C(C)=O)cc1N1C(=O)C2C3C=CC(O3)C2C1=O (configuration not stated)	LAP4 TOR yeast 203 | s288c autofluor inactive
O=S(=O)(NC1=NCCCCC1)c1ccc(Cl)cc1Cl	none
Nc1nnc(/C=C/c2cccc([N+](=O)[O-])c2)s1	none
COc1ccc(NS(=O)(=O)c2ccc(-c3coc(C)n3)cc2)cc1OC	none
Fc1ccccc1Nc1nc(-c2ccncc2)nc2ccccc12	none
CCN(CC)C1=CC2=CC(=C(C#N)C#N)CCC2CC1 (configuration not stated)	MEP2 TOR yeast 297[may fluoresce green], CIT2 TOR yeast 310[may fluoresce green], LAP4 TOR yeast 197[may fluoresce green] | LAP4 cherry2 354 | MEP2-GFP pick2 470 | RPL19A-GFP pick2 inactive | CIT2 GFP CP2 434 | AGP1-GFP pick2 inactive
